In PubChem BioAssay AID521 (Sanford-Burnham Center for Chemical Genomics, 2006):
Several values for one entry are separate records, joined by “and”; a condition that tells them apart may be missing. Equal entries are not always repeated. Hit rate of the full screen: of about 110,000 compounds, about 730 (0.66%) were called active. Many of the other results were omitted from the sample, so actives are more common in it than they were. A number with no mark means an inactive call. No stated cut-off is given here; in the data, active means inhibition above about 50%; inconclusive means no clear call, values can overlap the other calls; inactive means below that.

Molecular target: Tyrosine-protein phosphatase non-receptor type 7 (Homo sapiens) (UniProt P35236)
Sequence (P35236 whole entry, looked up): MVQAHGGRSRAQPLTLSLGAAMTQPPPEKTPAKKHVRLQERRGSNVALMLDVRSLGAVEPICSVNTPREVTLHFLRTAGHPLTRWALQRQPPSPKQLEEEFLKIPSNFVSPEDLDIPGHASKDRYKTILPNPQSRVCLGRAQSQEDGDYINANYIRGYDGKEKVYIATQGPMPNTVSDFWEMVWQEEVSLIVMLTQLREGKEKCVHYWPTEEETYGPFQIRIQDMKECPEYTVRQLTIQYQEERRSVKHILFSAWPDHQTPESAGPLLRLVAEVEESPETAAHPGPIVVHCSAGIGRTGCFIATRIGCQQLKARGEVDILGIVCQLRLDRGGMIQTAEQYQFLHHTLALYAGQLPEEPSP
Experiment: HePTP tyrosine phosphatase activity blockers – biochemical, absorbance, leukemia target, primary screen (AID 521);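 further: plate controls were vehicle for no effect and reference inhibitor for full effect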
Details: recombinant HePTP phosphatase activity, OD absorbance; at 20 µM; stronger effect = higher value

Structure (SMILES)	inhibition
COc1ccc(-c2nc3ccccc3c(C(=O)Nc3ccc(C(C)=O)cc3)c2C)cc1	-9.2%
CN1CN=C2SC3(COC(c4cccc(Br)c4)OC3)C(=O)N2C1 (centres undefined)	-17.5%
O=C(COc1cc2oc(=O)c3c(c2cc1Cl)CCCC3)OCc1ccccc1	7%
O=C1C2C3CC4C2C(=O)C2(c5ccccc5)C1C3C42 (centres undefined)	-6.6%
O=C1c2ccccc2C(=O)c2c(NC3CCCCC3)cccc21	-14.5%
COc1ccccc1C(=O)NC(NC(=O)c1ccccc1OC)c1ccc(Br)cc1	7.8%
Cc1ccccc1NC(=O)c1c(NC(=O)C(C)(C)C)sc2c1CCC(C)C2 (centres undefined)	3.9%
CCOc1ccc(C(=O)Nc2ccc(O)c(-c3nc4ccccc4o3)c2)cc1[N+](=O)[O-]	7.1%
Clc1ccccc1OCCCN1CCOCC1	-7.9%
COc1ccccc1C1SCCN1S(=O)(=O)c1ccc(-c2ccccc2)cc1 (centres undefined)	7.9%
CCOc1ccccc1NC(=O)c1c(NC(=O)c2cccs2)sc2c1CCC(C)C2 (centres undefined)	74.5% (active)
COc1ccc(OC)c(N(CC(=O)Nc2cccc(Cl)c2)S(=O)(=O)c2ccc(OC)c(OC)c2)c1	-8.4%
O=C(O)c1cccc(N2C(=O)c3ccc4c5c(ccc(c35)C2=O)CC4)c1	103% (active)
N#Cc1c2c(c(N3CCN(CCO)CC3)n3c1nc1ccccc13)CCCC2	4.3%
CC(=O)C1=C(O)C(=O)N(CCN2CCNCC2)C1c1ccc(C)cc1 (centres undefined)	6%
Cc1cc2oc(=O)cc(C)c2cc1NC(=O)c1ccccc1	-31.1%
Cc1cc(Cl)ccc1OCC(=O)O/N=C(\N)c1ccncc1	-14.4%
CCOC(=O)c1cnn(-c2ccccc2)c1NC(=O)c1ccc([N+](=O)[O-])cc1	1.7%
COc1ccc(NCN2C(=O)CSC2=O)cc1Cl	5.1%
CCOc1cc(/C=N/NC(=O)c2cc(C)[nH]n2)ccc1Oc1ccc([N+](=O)[O-])cc1[N+](=O)[O-]	6.3%

Structure (SMILES)	inhibition
CC(C)=CC1C(C(=O)Nc2ccc(C)cn2)C1(C)C (centres undefined)	-10.2%
CCN1C(=O)/C(=C\c2cn(CCOc3ccc(Br)cc3)c3ccccc23)SC1=S	2.4%
CCc1c(C)sc(NC(=O)C2CCCCC2)c1C(=O)OC(C)C	6.5%
Cc1cccc(C(=O)Nc2cccc(NC(=O)COc3ccccc3Cl)c2)c1	105% (active)
O=C1Nc2ccccc2/C1=N\N=C\c1c(F)cccc1Cl	14%
COC(=O)c1sc(NC(=O)C(Sc2ccccc2)c2ccccc2)c(C#N)c1C (centres undefined)	10.9%
O=C(Nc1cccnc1)c1cnn2c1NC(c1ccco1)CC2C(F)(F)F (centres undefined)	0.1%
Nn1c(NCc2ccccc2)nc2ccccc21	-4.8%
CCOc1ccc(NC(=S)NC(NC(=O)c2cccc(C)c2)C(Cl)(Cl)Cl)cc1 (centres undefined)	4.6%
COc1ccc(CCNC(=O)COc2cc(C)c(Cl)c(C)c2)cc1OC	103% (active)
O=C(N=Nc1c(O)[nH]c2ccc(F)cc12)c1ccccc1O	-14.6%
Cc1cc(C)c2nc3s/c(=C\c4ccc(N(C)C)cc4)c(=O)n3c2c1	8.6%
O=C(NC(=O)c1ccccn1)NC(c1ccccc1)c1ccccc1	-13% and 2.8%
O=[N+]([O-])c1ccc(C=NC23CN4CN(CN(C4)C2)C3)s1	4.4%
CC1CCOP(=O)(C(Nc2ccc([N+](=O)[O-])cc2)c2ccc(Br)cc2)O1 (centres undefined)	-6%
Cc1ccc(N2C(=O)NC(=O)/C(=C\c3cccc(C)c3)C2=O)cc1	4.7%
Cc1cccc(N2CCN(C(=O)C(Cl)(Cl)Cl)CC2)c1C	5.3%
Cc1ccc(S(=O)(=O)Nc2ccc(NC(=O)C3C4C=CC(O4)C3C(=O)O)cc2)cc1 (centres undefined)	-5.5%
O=C(Nc1cccc([N+](=O)[O-])c1)c1ccc2c(c1)C(=O)N(N1C(=O)c3ccccc3C1=O)C2=O	-5.9%
COc1cc(OC)cc(C(=O)N/N=C(\C)CC(=O)Nc2ccccc2-c2ccccc2)c1	-23.1%

Structure (SMILES)	inhibition
O=C(NCC1CCCO1)c1cc(-c2ccccc2)nc2ccccc12 (centres undefined)	-0.5%
CCc1ccc(-n2c(C)cc(/C=C3/SC(=S)NC3=O)c2C)cc1	7.1%
COc1ccc2nc(C)c(CCC(C)=O)c(Cl)c2c1	6.4%
CN(C)c1ccc(/C=C2\SC(=S)N(c3cccc(C(=O)O)c3)C2=O)cc1	104% (active)
CCOc1ccc(NC(=O)Nc2cc(C)on2)cc1	-4.8%
CCOc1ccccc1C(=O)Nc1ccc(Cl)cc1[N+](=O)[O-]	-5.6%
O=C(NCc1ccccn1)C(=O)Nc1ccc(Br)cc1	7.9%
O=C(O)C1C2C=CC(O2)C1C(=O)Nc1nccs1 (centres undefined)	104% (active)
COc1ccc(C(=O)Nc2ccccc2C(=O)NCc2ccco2)cc1	4.8%
O=C(CCc1ccccc1)Nc1ccc(Cl)cc1	5.1%
Cc1cccc(N2C(=O)S/C(=C/c3ccc(N(C)C)cc3)C2=O)c1	-1.4%
Cc1ccc(NC(=O)c2cc(-c3ccc(C)o3)nc3ccccc23)nc1	2.7%
c1ccc2c(OCCCN3CCOCC3)cccc2c1	-6.5%
COc1cc2c(cc1C)/C(=N/OC(=O)c1ccc(OC)c([N+](=O)[O-])c1)CCC2	-10.5%
Cc1ccccc1NC(=O)c1cnn(-c2ccccc2)c1NC(=O)c1ccco1	7.2%
CC(C)(C)CC(C)(C)NC(=O)CSc1nc2ccccc2s1	5.4%
Cc1cc(N2C(=O)NC(=O)/C(=C\c3cn(C)c4ccccc34)C2=O)ccc1Br	4.9%
CSc1nc(=O)n(C)c(C)c1C(C)=O	-0.4%
CCOC(=O)c1c(Nc2ccc(C)cc2)csc1C	5.4%
